# Calls of active or inactive are those of the source. Unless noted, no rule for the calls is given here.
# Assays:
# [1] = liver-stage malaria parasite load reduction – cell-based, known kinase inhibitor set, luminescence, hepatoma host viability (AID 624392); conditions: Plasmodium liver stage in hepatoma cells, luciferase luminescence, concentration not given here; liver cell % of control: measured here: host liver cell viability; parasite % of control: stronger effect = lower value;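 also: infected cells incubated roughly two days before readout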
# [2] = altered dexamethasone sensitivity, NF-kB reporter, cell-based, luciferase, IL-1B stimulus (AID 624486); conditions: IL-1B + dexamethasone, luminescence; percent of negative control (+Dex): actives lie on both sides, concentration not given here; z-score: measured here: IL-1B alone, no Dex;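 as to percent of negative control (+Dex): 100% = mean signal of vehicle control wells on the plate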
# [3] = C. elegans survival during P. aeruginosa infection – whole organism (AID 651566);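 also: tested at 14 µM; sign flipped so higher z means a lower ratio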; conditions: C. elegans killed by P. aeruginosa, survival ratio
# [4] = pro-inflammatory signaling induction in mouse macrophages – cell-based, murine, luminescence (AID 652131); conditions: murine macrophage pro-inflammatory reporter, stronger effect = higher value
# [5] = target: Cellular tumor antigen p53 (Homo sapiens) (UniProt P04637); assay: GFP-p53 level modulators in HPV16+ cells – imaging, known kinase inhibitor set, EGFP/DsRed ratio (AID 1053116); conditions: GFP-p53 stability, stronger effect = higher value; EGFP object count: measured here: GFP-p53 positive objects count;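 also: cells exposed to compounds for 24 h at 37 °C before reading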
# Cellular tumor antigen p53 (Homo sapiens), sequence (P04637 whole entry, looked up): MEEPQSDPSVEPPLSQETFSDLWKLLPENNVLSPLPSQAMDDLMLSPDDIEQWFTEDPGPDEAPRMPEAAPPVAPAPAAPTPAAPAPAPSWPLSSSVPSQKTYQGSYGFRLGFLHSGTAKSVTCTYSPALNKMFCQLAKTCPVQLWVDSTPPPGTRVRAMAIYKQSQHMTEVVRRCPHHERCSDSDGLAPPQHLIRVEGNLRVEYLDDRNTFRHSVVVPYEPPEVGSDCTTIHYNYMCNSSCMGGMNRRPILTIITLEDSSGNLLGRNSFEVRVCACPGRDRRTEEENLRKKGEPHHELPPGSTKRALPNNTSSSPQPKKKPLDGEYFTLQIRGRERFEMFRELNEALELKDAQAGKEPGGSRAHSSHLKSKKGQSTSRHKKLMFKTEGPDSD
# [6] = inducers of IRF3 signaling, differentiated THP-1 – cell-based, PMA-stimulated THP-1, luminescence (AID 1053176); conditions: PMA-differentiated THP-1, IRF3 reporter luminescence; stronger effect = higher value
# [7] = MELAS cybrid and Rieske KO viability enhancers – cell-based, MELAS cybrids, Rieske KO mouse fibroblasts, CellTiter-Glo, primary screen (AID 1508586;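 active = mean z-score across replicates of 1.96 or higher in either the MELAS or the Rieske mutant cell line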;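 also: z relative to plate mean and SD of compound and empty wells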); conditions: low glucose
# [8] = MELAS cybrid survival, CellTiter-Glo 48 h, stronger effect = higher value
# [9] = Rieske KO mouse fibroblast survival, CellTiter-Glo 72 h
SMILES,liver cell % of control [1] [%],parasite % of control [1],percent of negative control (+Dex) [2],z-score [2],z-score [3],z-score [4],EGFP object count [5],EGFP/DsRed ratio [5],fraction signal [6],"z-score [7, 8]","z-score [7, 9]"
COc1ccc(-c2ccncc2)cc1C(N)=O,85.3,135% (inactive),90% (inactive),-0.52,0.46 (inactive),0.337 (inactive),4,0.12 (inactive),-0.004 (inactive),-0.169 (inactive),-0.232
CCn1c(-c2nonc2N)nc2cnc(Oc3cccc(NC(=O)c4ccc(N(C)C)cc4)c3)cc21,88.6,248% (inactive),96% (inactive),-0.295,-0.06 (inactive),1.22 (inactive),3.5,0.117 (inactive),-0.0105 (inactive),0.0951 (inactive),0.0229
COc1cc2c(cc1Nc1nc(N3CCc4ccccc43)c3cc[nH]c3n1)N(C(=O)CN(C)C)CC2,75,160% (inactive),104% (inactive),0.675,0.56 (inactive),0.168 (inactive),16.5,1.27 (inactive),-0.0105 (inactive),-0.598,2.39
COc1cc(Nc2nccc(-c3cnn4ncccc34)n2)cc(OC)c1,132,14.2% (inactive),29% (active),-7.79,0.5 (inactive),-1.96 (inactive),2.5,0.0482 (inactive),-0.004 (inactive),1.1 (inactive),0.69
COc1cc2c(cc1Nc1nc(Nc3ccsc3C(N)=O)c3cc[nH]c3n1)N(C(=O)CN(C)C)CCC2,54.7,369% (inactive),95.5% (inactive),-0.185,-0.225 (inactive),2.59 (inactive),1.5,0.0536 (inactive),-0.007 (inactive),2.79 (active),10.1
COc1cccc(-n2cnc3c(N/N=C/c4ccncc4)ncnc32)c1,88.9,105% (inactive),104% (inactive),0.5,-1.34 (inactive),-0.055 (inactive),1.5,0.0324 (inactive),0.0015 (inactive),2.14 (active),0.0192
COc1cccc(-n2ncc3c(N/N=C/c4ccncc4)ncnc32)c1,106,21.2% (inactive),156% (active),0.175,0.485 (inactive),0.337 (inactive),14,0.38 (inactive),0.0245 (inactive),-0.213 (inactive),0.531
N#Cc1cccc(Nc2ncc(-c3ccccc3)o2)c1,108,125% (inactive),241% (active),19.8,-0.175 (inactive),4.37 (inactive),6,0.11 (inactive),-0.004 (inactive),1.35 (inactive),0.0963
CC1=C(C(=O)Nc2ccc3[nH]ncc3c2)C(c2ccc(F)cc2)NC(=O)N1 (centres undefined),105,158% (inactive),100% (inactive),0.22,0.64 (inactive),-0.296 (inactive),3.5,0.352 (inactive),0.0035 (inactive),0.62 (inactive),-0.219
CS(=O)(=O)Nc1ccc(-c2ccc3c(NC(=O)C4CC4)n[nH]c3c2)cc1,98.9,96.9% (inactive),94% (inactive),0.82,0.39 (inactive),-0.745 (inactive),3,0.0815 (inactive),-0.009 (inactive),0.24 (inactive),-0.0618
CC(C)c1ccc2c(N=Nc3ccc(S(N)(=O)=O)cc3)c(O)[nH]c2c1,93.4,160% (inactive),94% (inactive),0.03,0.635 (inactive),-0.919 (inactive),4,0.177 (inactive),-0.0065 (inactive),-0.58 (inactive),-0.254
O=C(NC1NNC2CC(c3ccccc3)CCC21)C1CC1 (centres undefined),191,74.3% (inactive),104% (inactive),0.375,-1.73 (inactive),0.532 (inactive),2.5,0.139 (inactive),0.012 (inactive),-0.677 (inactive),-0.221
CN(C)C(=O)O[C@@H]1CN[C@@H](C#Cc2cc3ncnc(Nc4ccc(OCc5cccc(F)c5)c(Cl)c4)c3s2)C1,108,112% (inactive),87% (inactive),-0.155,0.705 (inactive),-0.722 (inactive),4,0.0417 (inactive),-0.0055 (inactive),0.394 (inactive),-0.329
CN(C)CCCNc1nccc(-c2c(-c3ccc(F)cc3)nn3cc(C(F)(F)F)ccc23)n1,98.2,96.1% (inactive),93.5% (inactive),0.05,0.5 (inactive),2.64 (inactive),4,0.104 (inactive),-0.008 (inactive),0.443 (inactive),-0.332
NCc1ccc(-n2c(-c3nonc3N)nc3cnccc32)cc1,104,162% (inactive),58% (inactive),-3.59,-0.655 (inactive),-1.05 (inactive),1,0.0079 (inactive),0.003 (inactive),-0.95 (inactive),-0.216
Cc1ccc(-c2cc3c(NC(=O)C4CC4)ncnc3o2)cc1,108,92.7% (inactive),83.5% (inactive),-0.295,-0.475 (inactive),-0.06 (inactive),4.5,0.0878 (inactive),-0.004 (inactive),-0.119 (inactive),0.346
CNC(=O)c1cncc(/C=C/c2ccccc2Cl)c1,165,16.8% (inactive),109% (inactive),0.82,-0.36 (inactive),1.43 (inactive),6.5,0.185 (inactive),0.0005 (inactive),1.56 (inactive),-0.00226
Nc1nccc(-c2c(-c3ccc(F)cc3)ncn2C2CCC(O)CC2)n1 (centres undefined),93,24.7% (inactive),110% (inactive),1.26,0.765 (inactive),2.25 (inactive),2,0.124 (inactive),-0.0025 (inactive),-1.17 (inactive),-0.368
CC(=O)Nc1cccc(C#Cc2cncnc2Nc2ccc(OCc3cccc(F)c3)c(Cl)c2)n1,82.2,102% (inactive),68% (inactive),-2.19,0.02 (inactive),0.499 (inactive),6.5,0.198 (inactive),-0.0035 (inactive),0.392 (inactive),-0.337
NS(=O)(=O)c1ccc(N=Nc2c(O)[nH]c3cccc(CCc4ccncc4)c23)cc1,87.4,102% (inactive),92.5% (inactive),-0.56,-0.35 (inactive),4.97 (inactive),4,0.0896 (inactive),-0.003 (inactive),-0.234 (inactive),-0.178
CN(C)CCCn1c(-c2nonc2N)nc2cnccc21,105,124% (inactive),91% (inactive),0.395,0.105 (inactive),-0.067 (inactive),3.5,0.0389 (inactive),-0.0015 (inactive),-0.855 (inactive),-0.298
CCOc1ccc2c(-c3ccnc(Nc4cccc(C(F)(F)F)c4)n3)cnn2n1,69.9,174% (inactive),78% (inactive),0,0.335 (inactive),-0.613 (inactive),10,0.229 (inactive),0.0035 (inactive),-0.0749 (inactive),-0.0737
Cc1nnc(-c2ccc(C)c(-c3ccc(C(=O)NCc4ccc(Cl)cc4)cc3)c2)o1,161,31.3% (inactive),106% (inactive),1.07,0.9 (inactive),-0.451 (inactive),2,0.079 (inactive),-0.0105 (inactive),-0.978 (inactive),-0.533
Cc1ccc2c(-c3ccnc(Nc4ccc5c(c4)OCCO5)n3)c(-c3ccc(C(F)(F)F)cc3)nn2n1,142,33.6% (inactive),86% (inactive),-0.095,-1.23 (inactive),0.821 (inactive),1.5,0.0121 (inactive),0.002 (inactive),-0.379 (inactive),0.474
COc1ccc(-c2nn3ncccc3c2-c2ccnc(Nc3ccc4c(c3)OCCO4)n2)cc1,172,12.5% (active),79% (inactive),-1.21,1.58 (inactive),-0.248 (inactive),1.5,0.0413 (inactive),0.0025 (inactive),0.896 (inactive),0.839
CCN1CCC(C(=O)NC2NNC3NNC(c4cccc(F)c4F)CC32)CC1 (centres undefined),73.6,144% (inactive),114% (inactive),-0.315,-0.46 (inactive),2.7 (inactive),15,0.326 (inactive),-0.002 (inactive),-0.831 (inactive),-0.194
Fc1ccc(-c2ncn(C3CCNCC3)c2-c2ccnc(Oc3ccc(Oc4ccccc4)cc3)n2)cc1,58.8,102% (inactive),99% (inactive),0.615,-1.07 (inactive),-0.715 (inactive),28.5,0.354 (inactive),-0.002 (inactive),-0.215 (inactive),-0.0474
Nc1ccc(C#Cc2cncnc2Nc2ccc(OCc3cccc(F)c3)c(Cl)c2)cc1,98,136% (inactive),106% (inactive),0.915,-0.52 (inactive),-0.735 (inactive),4,0.276 (inactive),0.001 (inactive),-0.813 (inactive),-0.0706
COc1cc(N2CCN(C(C)C)CC2)ccc1Nc1nc(Nc2ccc(F)cc2C(N)=O)c2cc[nH]c2n1,64.4,792% (inactive),70% (inactive),-2.39,0.205 (inactive),0.179 (inactive),4,0.221 (inactive),0.001 (inactive),2.96 (active),7.03

# — PubChem BioAssay
